What was measured:
Experiment in all cases: PBM binding z-score (relative to random genomic background probes); higher = stronger binding; sequences stand for … in GC…GCGATTGACAGCGTAGAATGAAGG
[1] = test system: FXR:RXRa (NR concentration 270 nM, RXRa partner concentration 90 nM)
In short: (§1)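 Binding buffer was PBS pH 7.4 with 2% milk, 0.02% Triton X-100, 1 mM DTT, 0.2 mg/mL BSA and 0.4 mg/ml salmon testes DNA. In it, ligand-free nuclear receptor dimers were incubated 1 h on custom Agilent 4×180K protein-binding microarrays carrying double-stranded probes. Antibodies against each partner (one per run) detected binding, and z-scores were calculated against random background probes after regression normalization of scanned fluorescence.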

[2] = test system: LXRa:RXRa (NR concentration 270 nM, RXRa partner concentration 90 nM)
In short: as §1

[3] = test system: LXRa homodimer (NR concentration 270 nM)
In short: as §1

[4] = test system: LXRb:RXRa (NR concentration 270 nM, RXRa partner concentration 90 nM)
In short: as §1

[5] = test system: LXRb homodimer (NR concentration 270 nM)
In short: as §1

[6] = test system: PPARa:RXRa (NR concentration 270 nM, RXRa partner concentration 90 nM)
In short: as §1

[7] = test system: PPARg:RXRa (NR concentration 180 nM, RXRa partner concentration 90 nM)
In short: as §1

[8] = test system: PPARg:RXRa 270nM:90nM, anti-RXR (NR concentration 270 nM, RXRa partner concentration 90 nM)
In short: as §1

[9] = test system: PPARg:RXRa 30nM:10nM, anti-RXR (NR concentration 30 nM, RXRa partner concentration 10 nM)
In short: as §1

[10] = test system: PPARg:RXRa 90nM:30nM, anti-RXR (NR concentration 90 nM, RXRa partner concentration 30 nM)
In short: as §1

[11] = test system: PPARg:RXRa DBDmut IVT, anti-RXR (DBD mutation: RXRa K156A/R161A, NR concentration 270 nM, RXRa partner concentration 90 nM)
In short: as §1

[12] = test system: PPARg:RXRa IVT, anti-PPARg (NR concentration 270 nM, RXRa partner concentration 90 nM)
In short: as §1

[13] = test system: PPARg DBDmut:RXRa IVT, anti-PPARg (DBD mutation: PPARg1 K132A/R137A, NR concentration 270 nM, RXRa partner concentration 90 nM)
In short: as §1

[14] = test system: PPARg DBDmut IVT, anti-PPARg (DBD mutation: PPARg1 K132A/R137A, NR concentration 270 nM)
In short: as §1

[15] = test system: PPARg homodimer (NR concentration 180 nM)
In short: as §1

[16] = test system: PXR:RXRa (NR concentration 270 nM, RXRa partner concentration 90 nM)
In short: as §1

[17] = test system: PXR homodimer (NR concentration 270 nM)
In short: as §1

[18] = test system: RARa:RXR (NR concentration 270 nM, RXRa partner concentration 90 nM)
In short: as §1

[19] = test system: RARa homodimer (NR concentration 270 nM)
In short: as §1

[20] = test system: RARb:RXRa (NR concentration 270 nM, RXRa partner concentration 90 nM)
In short: as §1

Row | Sequence | PBM binding z-score [1] | PBM binding z-score [2] | PBM binding z-score [3] | PBM binding z-score [4] | PBM binding z-score [5] | PBM binding z-score [6] | PBM binding z-score [7] | PBM binding z-score [8] | PBM binding z-score [9] | PBM binding z-score [10] | PBM binding z-score [11] | PBM binding z-score [12] | PBM binding z-score [13] | PBM binding z-score [14] | PBM binding z-score [15] | PBM binding z-score [16] | PBM binding z-score [17] | PBM binding z-score [18] | PBM binding z-score [19] | PBM binding z-score [20]
1 | TAGCCTAGGTCATTGGGCCAGTAAAGTACGCATC | 4.37 | 3.38 | 0.448 | 2.29 | 0.0341 | 4 | 3.28 | 3.76 | 1.14 | 2.4 | 2.98 | 3.93 | -0.798 | -0.582 | 0.663 | 1.55 | -0.454 | 2.08 | 0.18 | 3.63
2 | ACTCAGAGGACAAAGGTCAGAGCTACGCCAGTGA | 4.51 | 4.87 | 1.72 | 3.52 | 0.532 | 5.3 | 7.56 | 7.42 | 5.13 | 7.46 | 1.49 | 3.79 | -0.0394 | -0.208 | 3.47 | 4.07 | 0.501 | 5.53 | 1.81 | 4.71
3 | CTAACTAGGTCAAGAGGTCAAAGTCCGCTTCCCG | 6.96 | 6.46 | 6.71 | 5.78 | 2.03 | 6.55 | 10.3 | 8.4 | 7.88 | 8.64 | 8.74 | 8.7 | 3.27 | 2.76 | 5.39 | 6.07 | 2.21 | 7.15 | 1.67 | 5.5
4 | AGAATGAGGTGAAGATCAGGGAAACAGAATACAT | 0.903 | 0.457 | -0.113 | 0.85 | -0.114 | 2.91 | 2.33 | 2.21 | 0.859 | 1.5 | 4.13 | 4.03 | 1.46 | 0.73 | 0.633 | 0.242 | 0.183 | 0.786 | 0.494 | 1.32
5 | TCAGACAGGTGAAGGTAAATCAGGTACGCAGTCG | 1.69 | 1.37 | 0.109 | 1.11 | 0.081 | 1.6 | 0.829 | 2.39 | 4.45 | 3.31 | 2.98 | 1.27 | -0.386 | 0.474 | 1.11 | 0.994 | 0.51 | 1.26 | 0.658 | 1.4
6 | CCTTACGGGTCACTCACAGGTTATAGCATTTGGA | 4.95 | 4.32 | 0.653 | 3.67 | 0.243 | 5.1 | 4.15 | 3.82 | 1.29 | 2.78 | 3.1 | 3.43 | 0.37 | 0.401 | 3.21 | 3.56 | 0.559 | 4.46 | 1.29 | 3.77
7 | GCATATAGGGAATACAAGGTGAAAGTCCGATTGT | 0.23 | -0.211 | -0.101 | -0.103 | -0.489 | 0.924 | 0.818 | 0.797 | 0.0214 | 0.338 | 1.83 | 1.35 | 0.819 | -0.152 | 0.308 | 0.0196 | -0.0382 | 1.58 | 0.263 | 0.266
8 | AATACAGGGTCACTAGTCCAGAGTAGGTACGAAT | 5.5 | 4.68 | 0.946 | 3.94 | 1.32 | 5.09 | 5.61 | 5.17 | 1.77 | 3.89 | 3.25 | 4.67 | 0.95 | 0.987 | 1.66 | 2.97 | 0.58 | 3.7 | 1.03 | 3.99
9 | TAGCCTAGGTCAGATTGGGCCAGTATACGCTATA | 2.65 | 1.25 | -0.472 | 0.995 | -0.0361 | 1.43 | 0.564 | 0.735 | -0.437 | -0.114 | 0.821 | 1.47 | -0.745 | -0.0991 | 0.692 | 0.48 | -0.72 | 0.891 | -0.737 | 3.16
10 | CTTCCAAGGTCATAGGAGGTCAGTGAAGACAGAT | 7.67 | 7.56 | 6.46 | 6 | 1.51 | 6.02 | 5.71 | 6.17 | 2.87 | 4.89 | 3.59 | 4.67 | 1.93 | 1.31 | 4.55 | 6.93 | 4.92 | 6.14 | 3.57 | 5.42
11 | GATACAGGGACAAGGCCAGAGTACGCGTATTGAT | -0.342 | -0.63 | -0.318 | -0.797 | -0.748 | -0.534 | 0.946 | 0.318 | 0.00447 | -0.175 | 0.111 | 0.0816 | -0.754 | -0.819 | 0.187 | -0.396 | 0.236 | -0.445 | -0.566 | 0.943
12 | CGAACTAGGTCAAGGACATTGAATCTCCGCACGC | 3.45 | 2.4 | 0.44 | 1.68 | 0.0209 | 4.43 | 7.54 | 6.28 | 4.19 | 6 | 8.24 | 7.84 | 1.49 | 0.731 | 1.29 | 1.56 | 0.252 | 2.12 | 0.87 | 3.98
13 | ATCTCTAGGTCAAGTTCAGTGAAAGATCGATAGA | 5.11 | 5.65 | 4.79 | 3.98 | 3.26 | 4.74 | 5.82 | 5.4 | 2.79 | 4.77 | 6.76 | 6.5 | 2.13 | 1.61 | 2.41 | 3.45 | 2.13 | 3.16 | 1.74 | 4.55
14 | CTCGAAAGGTCGTGCTCAGGTGAGCATACCAAAC | 5.82 | 4.04 | -0.293 | 3.23 | 0.516 | 4.76 | 3.03 | 4.08 | 1.02 | 2.96 | 0.762 | 2.31 | 0.195 | 0.25 | 3.06 | 3.43 | -0.196 | 4.74 | -0.133 | 3.92

— the supplement of paper PMC6555819
